Assay outcomes from PubChem.
In the library only some 10% were active in any assay of this set; here they are far more common.
Mm-Cpn inhibitor – Inhibitors of TCP-1 ring complex (TRiC) of Methanococcus maripaludis (MmCpn): qHTS. AID 504842, 2011. Chaperonin Mm-Cpn (Methanococcus maripaludis). purified Mm-Cpn ATPase, ADP Transcreener TR-FRET. 330,000 tested, 0.031% active. Potency, µM (titrated, usually from 76.9 µM), most hits filed as inhibitors; note: nearly all actives have a fitted effect of over 80% in size
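Measured: ADP formation by purified Mm-CPN. Conditions: 25 nM protein, 10 uM ATP, Tris pH 7.4 with Mg2+, K+ and DTT, 37°C for 30 min. Detection: Transcreener HTRF after 30 min at room temperature.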
PLK1 PBD inh – qHTS for Inhibitors of PLK1-PDB (polo-like kinase 1 - polo-box domain): Primary Screen; Potency, µM, most hits filed as inhibitors; Plk1 PBD binding of FITC phosphopeptide, fluorescence polarization; Serine/threonine-protein kinase PLK1 (Homo sapiens), P53350; 360,000 tested, 2.8% active; AID 720504, 2013; note: series mostly up to about 57 µM; nearly all actives have a fitted effect of over 65% in size
Sfp PPTase inh – qHTS Assay for Inhibitors of Bacillus subtilis Sfp phosphopantetheinyl transferase (PPTase); Potency, µM, usual class: inhibitors; 310,000 tested, 3.5% active; 4'-phosphopantetheinyl transferase ffp (Bacillus subtilis), Q9F4F7; Biochemical Sfp PPTase activity, qHTS; AID 1490, 2009;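 note: the enzyme is Sfp with the accession as filed and its product quenches rhodamine fluorescence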
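Buffer: 50 mM Hepes-Na pH 7.6, 10 mM MgCl2, 0.01% Nonidet P-40, 0.01% BSA. Enzyme 15 nM, pre-exposed to compound 15 min; substrates then added and fluorescence change tracked over 30 min.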
CCT modulator – High-Throughput Screening for Modulators of Cytosolic Chaperonin Activity | 360,000 tested, 0.3% active | activity change, % (no concentration beside the values), hits read low | purified chaperonin ATPase assay, HTRF ADP detection, 30 min | AID 651819, 2012; in the data active = activity change below about -30%
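First, chaperonin was dispensed at 40 nM or 20 nM final depending on batch activity. Next, compounds were pinned at 76 uM and ATP added at 10 uM. After 30 min at 37 °C, ADP detection reagents ran 30 min at ambient temperature.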
G9a block – qHTS Assay for Inhibitors of Histone Lysine Methyltransferase G9a. AID 504332, 2011. Potency, µM (doses to about 102 µM), actives largely listed as inhibitors. 350,000 tested, 8.8% active. G9a H3K9 monomethylation, AlphaScreen, 2 h. Histone-lysine N-methyltransferase EHMT2 (Homo sapiens), Q96KQ7; note: nearly all actives have a fitted effect of over 75% in size
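Step 1: enzyme (final 20 nM) with compound, 15 min RT. Step 2: substrate peptide 500 nM and SAM 20 uM, 2 h RT. Step 3: anti-H3K9me1 antibody and AlphaScreen beads, 10 min, then plate read.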
VDR inh – Inhibitors of the vitamin D receptor (VDR): qHTS; Vitamin D3 receptor (Homo sapiens), P11473; VDR-SRC2-3 peptide fluorescence polarization, 2 h; Potency, µM, hits mostly inhibitors; 400,000 tested, 0.93% active
Target sequence (P11473 whole entry, looked up): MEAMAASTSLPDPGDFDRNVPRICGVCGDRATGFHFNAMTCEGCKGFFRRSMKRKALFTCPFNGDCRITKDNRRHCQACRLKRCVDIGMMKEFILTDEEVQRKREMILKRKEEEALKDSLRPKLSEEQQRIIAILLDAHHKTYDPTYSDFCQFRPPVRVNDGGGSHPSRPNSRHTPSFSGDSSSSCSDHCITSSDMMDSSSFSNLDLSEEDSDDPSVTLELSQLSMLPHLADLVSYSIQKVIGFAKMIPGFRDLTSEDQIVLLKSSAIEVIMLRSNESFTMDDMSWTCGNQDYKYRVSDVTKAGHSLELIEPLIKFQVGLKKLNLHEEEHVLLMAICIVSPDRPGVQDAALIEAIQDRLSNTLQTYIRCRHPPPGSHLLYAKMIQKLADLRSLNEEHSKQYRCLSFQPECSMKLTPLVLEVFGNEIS
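Two reagent solutions held at 4 deg C in the dark were dispensed, compounds pinned at 23 nl, and the mixture incubated 2 h at room temperature. Read-out: fluorescence polarization of VDR–SRC2-3 peptide binding.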
Hits are given with their value; ! = not active in a repeat; [ ] = another dose, or the depositor's remark. Unless noted, calls come from the whole dose curve; as a rule, active = well fitted curve in the direction sought with a large enough effect; inconclusive = small, poorly fitted or top-dose-only effect, or another doubt; inactive = no such curve, though single readings can be large; an effect the other way counts as inactive or inconclusive.

Screening COC(=O)c1ccccc1NC(=O)c1nc(-c2ccc(Cl)cc2)n2c1CCCCC2 returned G9a block inactive and VDR inh inactive.
For Cc1ccc(-c2ccc(/C=C/C(=O)c3ccccc3)o2)cc1 the results were Mm-Cpn inhibitor inactive, PLK1 PBD inh inactive, Sfp PPTase inh 11.2µM, CCT modulator inactive, G9a block inactive and VDR inh inactive.
For O=C(c1nc(-c2ccc(Cl)cc2)n2c1CCCCC2)N1CCN(c2ccccc2)CC1 the results were G9a block inconclusive and VDR inh inactive.
`Cc1cc(NC(=O)C2CCCO2)ccc1Br` (configuration not stated) gave Mm-Cpn inhibitor inactive, PLK1 PBD inh inactive, Sfp PPTase inh inactive, CCT modulator -107, G9a block inactive and VDR inh inactive.
O=C(CCc1nc(-c2ccccc2Cl)no1)NCC1CCCO1 (configuration not stated) was read as Mm-Cpn inhibitor inactive, PLK1 PBD inh inactive, Sfp PPTase inh inactive, CCT modulator inactive, G9a block inactive and VDR inh inactive.
`COc1ccc(CCN(C)CC(=O)Nc2cc(C)nc3ccccc23)cc1OC` gave Mm-Cpn inhibitor inactive, PLK1 PBD inh inactive, Sfp PPTase inh 79µM, CCT modulator inactive, G9a block 4.5µM and VDR inh inactive.
Screening CCCNS(=O)(=O)c1ccc(CCC(=O)N2CCN(CC)CC2)cc1 returned Mm-Cpn inhibitor inactive, PLK1 PBD inh inactive, Sfp PPTase inh inactive, CCT modulator inactive, G9a block inconclusive and VDR inh inactive.
O=C(C1CCCN(Cc2cccc(Cl)c2)C1)N1CCCCC1 (configuration not stated) was read as Mm-Cpn inhibitor inactive, PLK1 PBD inh 19µM, Sfp PPTase inh inconclusive, CCT modulator inactive, G9a block inconclusive and VDR inh inconclusive.
CC(C)Cc1nc(N2CCN(C(=O)c3ccco3)CC2)c(C#N)c2c1CCC2 was read as Mm-Cpn inhibitor inactive, PLK1 PBD inh inactive, Sfp PPTase inh 44.7µM, CCT modulator inactive, G9a block inconclusive and VDR inh inactive.
For O=[N+]([O-])c1cccc(-c2ccc(C(=S)N3CCN(c4ccccc4)CC3)o2)c1 the results were Mm-Cpn inhibitor inactive, PLK1 PBD inh 12µM, Sfp PPTase inh 13µM, CCT modulator inactive, G9a block 3.5µM and VDR inh inconclusive.
For CCCn1cc(SCC(=O)Nc2cc(C)on2)c2ccccc21 the results were Mm-Cpn inhibitor inactive, PLK1 PBD inh inactive, Sfp PPTase inh inactive, CCT modulator inactive, G9a block inactive and VDR inh inactive.
`O=C(O)CCCCCNC(=O)c1ccc(Br)cc1` gave Mm-Cpn inhibitor inactive, PLK1 PBD inh inactive, Sfp PPTase inh inactive, CCT modulator inactive, G9a block 50µM and VDR inh inactive.
Screening COc1ccc(C(=O)c2sc(Nc3ccccc3)nc2N)cc1 returned Mm-Cpn inhibitor inactive, PLK1 PBD inh inactive, Sfp PPTase inh inactive, CCT modulator inactive, G9a block inactive and VDR inh inactive.
Screening CCSS(=O)(=O)c1cccc2cccnc12 returned Mm-Cpn inhibitor inactive, PLK1 PBD inh 2.7µM, Sfp PPTase inh 20µM, CCT modulator inactive, G9a block 0.45µM and VDR inh 16µM.
`CN(CC(=O)Nc1ccccc1N1CCOCC1)S(=O)(=O)c1ccc(F)cc1` gave Mm-Cpn inhibitor inactive, PLK1 PBD inh inactive, Sfp PPTase inh inactive, CCT modulator inactive, G9a block inactive[12.7 µM] and VDR inh inactive.
For CCC1CCC(N2CCN(c3ccc(F)cc3)CC2)CC1 (configuration not stated) the results were Mm-Cpn inhibitor inactive, PLK1 PBD inh inactive, Sfp PPTase inh inactive, CCT modulator inactive, G9a block 45µM and VDR inh inactive.
For Cc1cc(NC(=O)N2CCC(CN3CCCCCC3)CC2)ccc1Br the results were G9a block inactive and VDR inh inactive.
Cc1nn(CCCC(=O)Nc2sc3c(c2C#N)CCC3)c(C)c1[N+](=O)[O-] was read as Mm-Cpn inhibitor inactive, PLK1 PBD inh 29.9µM, Sfp PPTase inh inconclusive, CCT modulator inactive, G9a block 31.6µM and VDR inh inconclusive.
